The list is not random: actives were taken first. Their share in the collection is about 21%.
NS1 inh – influenza NS1 inhibition. 0.4% of 270,000 active. AID 2326. Potency, µM (highest dose often 46.1 µM); calls by dose curve; also: actives are rising curves; nearly all actives have a fitted effect of over 50% in size
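Read-out: OD600 growth recovery of NS1-expressing budding yeast. Cells grown overnight at 30C in -URA glucose medium, washed, resuspended and diluted 1:100 in 2% galactose assay medium, pH 6.0. Same strain lacking NS1 served as positive control.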
Pf growth 96h – inhibits malaria parasite growth, 96 h; 6.9% of 320,000 active; Potency, µM (series often up to 28.7 µM), usual class: inhibitors; P. falciparum luciferase reporter growth, 96 h; AID 504834
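Two-generation exposure (96 h) targets delayed-death phenotype. Reporter parasites carrying integrated firefly luciferase, in red cells at 2% hematocrit and 0.05% parasitemia final, kept at 37 C, 5% CO2; luminescence loss indicates inhibition.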
SARS PLP yeast – inhibitors of SARS-CoV papain-like protease in yeast. AID 485353. Potency, µM (highest dose often 32.9 µM), hits mostly activators. S. cerevisiae expressing SARS-CoV PLpro, growth rescue. 0.19% of 330,000 active; calls by dose curve; also: nearly all actives have a fitted effect of over 55% in size
Shiga inhibitor – blocks Shiga toxin action in Vero cells | Vero cells, Shiga toxin protein synthesis inhibition reporter | inhibition, % at 38.7 µM | 9.2% of 290,000 active; in the data active = inhibition mostly above about 28%, no sharp cut-off; inactive = mostly below about 43%
Cycloheximide cs – counter-screen for Shiga toxin inhibitors: cycloheximide protein synthesis inhibition | cell reporter, cycloheximide protein synthesis inhibition counterscreen | max response, % | 12% of 300,000 active | AID 2314; in the data active = max response mostly above about 13%, no sharp cut-off; inactive = mostly below about 14%; also: read at 38.3 µM for the half of the compounds with a filed dose
Pf growth 48h – inhibits P. falciparum growth in the first generation, 48 h. P. falciparum luciferase growth in erythrocytes, 48 h. Potency, µM (titrated, usually from 28.7 µM), usual class: inhibitors. 5.9% of 310,000 active. AID 504832
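Luciferase-expressing parasites in RBCs, 2% Hct / 0.1% parasitemia final; RPMI 1640 + 0.5% Albumax; 37 C, 5% CO2, one generation; luminescence read-out, lower signal = inhibition.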
Numbers stand for hits; i = inactive; ? = inconclusive; nt = no result shown; + = active, no number; [ ] = dose if it differs, or a comment. Unless noted, calls follow the shape of the dose curve; as a rule, active = well fitted inhibition curve with a large enough effect; inconclusive = small, poorly fitted or top-dose-only effect, or another doubt; inactive = no such curve, though single readings can be large or run the other way.

SMILES	NS1 inh	Pf growth 96h	SARS PLP yeast	Shiga inhibitor	Cycloheximide cs	Pf growth 48h
O=C(NCc1ccccn1)C(=O)NCC1OCCN1S(=O)(=O)c1ccc(F)cc1 (configuration not stated)	i	i	i	i	i	i
O=C(Nc1cc([N+](=O)[O-])ccc1F)c1ccc2ccccc2c1	i	?	i	i	i	i
COc1ccc2c(c1)CCc1c(C(=O)N3CCCc4ccccc43)noc1-2	i	i	i	i	27	6.6µM
Cc1ccc2nc(NC(=O)CSc3nncc(=O)n3N)sc2c1	i	i	i	i	34	i
NC1=NC2(CCCCC2)N(c2ccc(F)cc2)C(N)=N1	i	i	i	i	i	13.1µM
COc1ccccc1-n1c(/C=C/c2ccc(O)cc2)nc2ccccc2c1=O	i	i	i	i	i	13µM
COC(=O)c1c(N)n(CCCN2CCOCC2)c2nc3ccccc3nc12	i	9.3µM	i	i	i	?
COc1ccc(C2CC(c3ccc(C)cc3)=NN2C(=O)CCC(=O)O)cc1OC (configuration not stated)	?	?	i	i	i	i
Cc1nc2ccc(NC(=O)c3nn(C(C)C)c(=O)c4ccccc34)cc2s1	i	?	i	i	i	i
O=C(Nc1ccc2c(c1)oc1ccccc12)c1ccc2c(c1)OCO2	i	?	i	i	45.2	i
Cc1ccc(S(=O)(=O)N(C)c2ccc(C(=O)Nc3ccc(C)cn3)cc2)cc1	nt	?	i	nt	nt	11.7µM
O=C(Nc1ccccc1)C1=C[C@@H](C2CC2)C[C@@H](OCCCCO)O1	i	i	i	57.9	55.4	i
CCOc1ccccc1C(=O)Nc1cc(C)ccc1NC(=O)c1ccco1	i	?	i	i	i	i
CCCSc1nc(SCC(=O)NCc2ccccc2)c2c3c(sc2n1)COC(C)(C)C3	i	?	i	i	i	?
COc1ccc(CS(=O)(=O)CC(C)(O)c2ccccc2)cc1 (configuration not stated)	i	i	i	i	i	i
CCCCC[C@H](O)/C=C\[C@@H]1[C@H](O)CC(=O)[C@@H]1CCCCCCC(=O)O	nt	5.1µM	nt	nt	nt	?
Cc1cc(C)c(C#N)c(SCc2nnc(-c3ccccc3[N+](=O)[O-])o2)n1	i	?	i	70	47	i
CCOC(=O)C1CCN(C(=O)Cn2cnc3sc(C)c(S(=O)(=O)N4CCOCC4)c3c2=O)CC1	i	?	i	i	i	1.5µM
O=C(O)c1cccc(-n2c(/C=C/c3ccccc3)nc3ccccc3c2=O)c1	i	i	i	i	i	i[0.00184 µM]
Cc1ccc(-c2nnn3c2nc(NC(C)C)c2ccccc23)cc1	i	i	i	i	14	?
c1ccc2c(c1)CCN2CCN1CCc2ccccc21	i	i	i	i	i	?
Cc1ccc2cc3cc(C(=O)N4CCN(C(=O)c5ccco5)CC4)sc3nc2c1	i	i	i	i	18.9	?
COc1cc(C(=O)NC(=S)N(CCc2ccccc2)CCc2ccccc2)cc(OC)c1OC	i	11.7µM	?	i	i	10.4µM
CN(C)/C=C/C1=CC(=O)CC(C)(C)C1	nt	i	i	i	i	?
CC(/C=C(\NC(=O)c1ccccc1)C(=O)N=Nc1c(O)[nH]c2ccc(C)cc12)=C\c1ccccc1	i	nt	i	i	i	?
SMILES	NS1 inh	Pf growth 96h	SARS PLP yeast	Shiga inhibitor	Cycloheximide cs	Pf growth 48h
O=C(NCCC1=CCCCC1)c1cc(COc2c(F)cccc2F)on1	i	i	i	i	i	i
COc1cc2c(cc1OC)C(c1ccccc1F)NCC2 (configuration not stated)	i	?	i	nt	i	i
Oc1ccccc1NCC(O)Cn1ccc2ccccc21 (configuration not stated)	i	i	i	i	i	?
COc1ccc(CN(C(=O)c2ccc(C)cc2)c2cccc(N)c2)cc1	nt	?	i	nt	nt	?
CCC1C(=O)N(C)CCc2ccccc21 (configuration not stated)	i	i	i	i	i	i
O=C(COc1ccc(S(=O)(=O)N2CCOCC2)cc1)N1CCN(Cc2ccc3c(c2)OCO3)CC1	i	?	i	i	i	nt
CN(C)c1ccc(NC(=S)c2ccccn2)cc1	i	i	i	i	i	i
CCn1nc(C(=O)NNS(=O)(=O)c2ccc(C)cc2)c2ccccc2c1=O	nt	nt	i	nt	nt	nt
Cc1ccc(S(=O)(=O)N2CCC(C(=O)N3CCC[C@H]3C(=O)NCc3ccco3)CC2)cc1	i	13µM	i	i	i	12µM
C/C(CC(=O)N1CCN(C=O)CC1)=N\NC(=O)c1ccc([N+](=O)[O-])cc1	i	i	i	i	20.0	i
CCOC(=O)N1C2=NC(C(=O)OC)=C(C(=O)OC)[C@@H]3N(C)c4ccccc4[C@]23C[C@H]1C(=O)OC	i	i	i	i	22.6	i
OC(COCc1ccc2c(c1)OCO2)CN1CCCCC1 (configuration not stated)	i	12µM	i	i	i	i
Cc1ccc2nc(-c3ccc(SCC(=O)Nc4nc(C)cs4)nc3)[nH]c2c1	i	i	i	i	32	i
CC(=O)N1N=C(c2ccc(NS(C)(=O)=O)cc2)CC1c1ccc2nccnc2c1 (configuration not stated)	i	?	i	i	i	i
CC(C)Sc1nc2sc3c(c2c2nnc(SCC(=O)NCc4ccco4)n12)CCCC3	i	?	i	i	i	6.57µM
O=C(Nc1ccc(Br)cc1)c1ccc2c(c1)OCO2	i	i	i	162.1	38.4	i
CC(C)OC(=O)CSc1nc(N2CCOCC2)c2c(c1C#N)CC(C)(C)OC2	i	?	i	i	i	4.7µM
CCCCNC(=O)CC1N=C2c3ccccc3N=C(SCC(=O)Nc3ccccc3OC)N2C1=O (configuration not stated)	i	i	i	i	i	10µM
CCOc1ccc(C(=O)OCC(=O)N2CC(C)OC(C)C2)cc1OCC (configuration not stated)	i	i	i	i	i	i
Cc1ccc(Cl)cc1-n1c(SCC(=O)NCCC2=CCCCC2)nc2n[nH]c(C)c2c1=N	i	?	i	i	i	?
CC1(c2ccccc2)CC(C)(C)N2C(=O)C(=O)c3cccc1c32 (configuration not stated)	i	i	i	i	i	12µM
CC(=O)O[C@]1(C(C)=O)CC[C@H]2[C@@H]3C[C@H](C)C4=CC(=O)CC[C@]4(C)[C@H]3CC[C@@]21C	i	12µM	i	i	i	13µM
O=[N+]([O-])c1ccc(N2CCOCC2)c2cccnc12	nt	i	i	i	i	?
Nc1c(C(=O)NCCN2CCOCC2)c2nc3ccccc3nc2n1Cc1ccco1	i	?	i	i	i	9.3µM
O=C1CCC(C(=O)O)N1 (configuration not stated)	i	i	i	i	i	i
